Drawing on PubChem BioAssay (NCI), this text covers growth inhibition for 21 compounds.

This is part of a sample that, as a whole, favours compounds with a hit. Of some 79,000 tested, about 15% had one in any assay. Values without a mark were called inactive. Active and inactive are the calls of the source. No stated cut-off is given here; in the data, active means growth inhibition above about 70%; inactive means the rest.

Test [1] in a line: NCI Yeast Anticancer Drug Screen. Data for the rad50 strain (AID 155).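 Further: 0% = growth of vehicle-only cultures of the same strain.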 The following applies: S. cerevisiae rad50 strain growth inhibition; at 50.0 µM; hits give high values. The method, boiled down: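 A DNA repair-deficient yeast mutant serves as the test organism; compound-induced growth inhibition is calculated against vehicle-treated cells.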
Test [2] in a line: NCI Yeast Anticancer Drug Screen. Data for the mec2-1 strain (AID 157). The note with it: S. cerevisiae mec2-1 strain, at 50.0 µM, hits give high values. The method, boiled down: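 Growth inhibition is read against vehicle-treated controls after compound exposure of the mec2-1 yeast strain, which is defective in DNA damage repair or cell cycle control.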
Test [3] is described as follows: NCI Yeast Anticancer Drug Screen. Data for the sgs1 mgt1 strain (AID 161).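 Further: 0% = growth of cultures given vehicle only.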 The note with it: S. cerevisiae sgs1 mgt1 strain, at 50.0 µM, hits give high values. Put shortly:
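Growth of a repair-deficient yeast mutant was monitored after compound treatment and expressed as inhibition relative to vehicle-treated cultures.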

The nature of test [4]: NCI Yeast Anticancer Drug Screen. Data for the cln2 rad14 strain (AID 165).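 Further: 0% = growth equal to vehicle treated cultures.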 The note with it: S. cerevisiae cln2 rad14 strain, at 50.0 µM, hits give high values. The method, boiled down:
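Growth inhibition, relative to vehicle-treated controls, is the read-out. The test organism is a yeast strain with defined genetic alterations, cln2 rad14.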

Test [5] is described as follows: NCI Yeast Anticancer Drug Screen. Data for the bub3 strain (AID 167). The note with it: S. cerevisiae bub3 mutant strain, at 50.0 µM, hits give high values. Put shortly: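 Inhibition values come from growth of compound-treated mutant yeast normalised to vehicle-treated controls.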
Test [6] is described as follows: NCI Yeast Anticancer Drug Screen. Data for the mlh1 rad18 strain (AID 175). The note with it: S. cerevisiae mlh1 rad18 strain growth inhibition; at 50.0 µM; hits give high values. Put shortly: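 Cells of a genetically altered yeast strain, deficient in DNA damage repair, were treated with compound. Their growth was then compared with that of vehicle-treated cultures to give inhibition.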

Turning to `COC(=O)c1ccc(C=O)[nH]1`, the growth inhibition in test [1] is 8%; in test [2], -22.1%; in test [3], 0.55%; in test [4], -10.5%; in test [5], 4.7%; in test [6], 7.25%.

`Nc1ccn(C2CC3OCC3O2)c(=O)n1` (stereo unspecified): the growth inhibition in test [1] was -13.2%; in test [2], 24.9%; in test [3], -1.25%; in test [4] it was -5.7%; in test [5], 0.95%; in test [6], 0.65%.

On to `O=c1[nH]cnc2nc(N3CCN(c4ccccc4)CC3)sc12`, for which the growth inhibition in test [1] is 18.8%; in test [2], 11.4%; in test [3] it was 19.8%; in test [4], -40.7%; in test [5], 4.9%; in test [6], 23.4%.

In the case of `CC(=O)c1ccc(N2C(=O)C/C(=C/c3ccccc3O)C2=O)cc1`, the growth inhibition was 16.1% in test [1]; 0.05% in test [2]; 9.3% in test [3]; -20.9% in test [4]; 5.2% in test [5]; 16.6% in test [6].

For `NC(=O)COc1ccc(Cl)cc1Cl`, the growth inhibition in test [1] is 16.6%; in test [2], -0.5%; in test [3], 28.4%; in test [4], -0.4%; in test [5], 5.7%; in test [6], 20%.

With `COc1ccc(-c2c(C#N)c(N)nc(C)c2-c2ccccc2)cc1`, the growth inhibition in test [1] is -26.4%; in test [2] it was -10.8%; in test [3], -6.85%; in test [4] it was -24.6%; in test [5] it was -5.65%; in test [6], 16.9%.

As for `O=C(O)CC(CC(=O)O)c1ccc2c(c1)OCO2`, the growth inhibition in test [1] was -32.6%; in test [2], -20.9%; in test [3], -3.7%; in test [4], -1.2%; in test [5], -35.8%; in test [6], -13.1%.

On to `CCOC(=O)C1Oc2ccccc2OC1C` (stereo unspecified), for which the growth inhibition in test [1] is 24.5%; in test [2] it was -15.7%; in test [3] it was 9.45%; in test [4], 12.9%; in test [5], 16.3%; in test [6], 3.85%.

For the compound `Cc1cc2c(s1)C(=O)c1sccc1C2=O`, the growth inhibition in test [1] is 89.7% (active); in test [2], 90.8% (active); in test [3], 89.8% (active); in test [4], 91.5% (active); in test [5] it was 87.2% (active); in test [6], 89% (active).

For the compound `O=C(CC(CC(=O)Oc1c(Br)cc(Br)cc1C(=O)O)C(=O)Oc1c(Br)cc(Br)cc1C(=O)O)Oc1c(Br)cc(Br)cc1C(=O)O`, the growth inhibition was -17.4% in test [1]; -23.4% in test [2]; -10% in test [3]; 8.7% in test [4]; -24% in test [5]; -5.6% in test [6].

As for `Cc1ccccc1-c1nc(/C=C2\C(=O)C=Cc3ccccc32)c(O)o1`, the growth inhibition in test [1] is -17.3%; in test [2], -4.45%; in test [3], -1.1%; in test [4], 23.6%; in test [5], -2.55%; in test [6], -1.6%.

`COc1ccccc1/C=C/c1nc2ccccc2o1`: the growth inhibition in test [1] was 47.6%; in test [2] it was 19.7%; in test [3] it was 56.1%; in test [4], 13.6%; in test [5] it was 59.8%; in test [6] it was 53%.

As to `Cc1ccc(/C=N/NS(=O)(=O)c2ccccc2)cc1`, the growth inhibition in test [1] was 18.4%; in test [2], 13.8%; in test [3], 15.6%; in test [4], -16.7%; in test [5] it was 12.1%; in test [6], 24.9%.

For the compound `c1ccc2c(c1)N=C(c1cccc3ccccc13)CC(c1cccc3ccccc13)S2` (stereo unspecified), the growth inhibition was -28% in test [1]; -20.9% in test [2]; -46.5% in test [3]; -3.25% in test [4]; -18.9% in test [5]; -37% in test [6].

On to `CCSC(OC(C)=O)C(Nc1ccc([N+](=O)[O-])cc1[N+](=O)[O-])C(OC(C)=O)C(OC(C)=O)C(COC(C)=O)OC(C)=O` (stereo unspecified), for which the growth inhibition in test [1] was 23.7%; in test [2], 10.8%; in test [3] it was 6.2%; in test [4], 17.2%; in test [5] it was -0.6%; in test [6], 24.9%.

Turning to `Cc1c(Cl)cccc1NC(=O)Nc1ccc(S(N)(=O)=O)cc1`, the growth inhibition in test [1] is 0.7%; in test [2], 29.4%; in test [3], 39.4%; in test [4], 1.4%; in test [5], 21.8%; in test [6], 19.1%.

With `COc1ccccc1OCC(O)CNc1ccc(Cl)cc1C(=O)c1ccccc1` (stereo unspecified), the growth inhibition in test [1] is 3.25%; in test [2], 21.5%; in test [3], -8.8%; in test [4] it was -12%; in test [5], -2.7%; in test [6], -19.4%.

As to `CN(C)C=NCCN1CCOCC1`, the growth inhibition is 9.3% in test [1]; 15.1% in test [2]; 26.8% in test [3]; 5.55% in test [4]; -7.1% in test [5]; -47.6% in test [6].

For `CC(=NNC(=S)Nc1ccc(C)cc1)c1cccc(C(C)=NNC(=S)Nc2ccc(C)cc2)n1`, the growth inhibition is 35.5% in test [1]; 14.1% in test [2]; 36.8% in test [3]; 17.4% in test [4]; 12.4% in test [5]; 23.8% in test [6].

Turning to `CCN(CC)c1ccc(/C=C(\C#N)C(N)=S)cc1`, the growth inhibition in test [1] is 35.4%; in test [2], 23.6%; in test [3], 45.2%; in test [4], 0.85%; in test [5], 15.6%; in test [6], 16.5%.

As for `Cc1nnc2c3nccnc3c(Cl)nn12`, the growth inhibition in test [1] is 20.8%; in test [2], 25%; in test [3] it was 56.3%; in test [4], 20.3%; in test [5] it was 9%; in test [6] it was 24.1%.
